Source: PubChem BioAssay AID1159580 (chemical genetic matrix, 2015)
In all, about 5,500 compounds went through this assay and about 2,000 (36%) were called active. About 18% were inconclusive and are not listed. Cut-off read from the data, not from the text of the source: active = normalized growth mostly below about 0.91 (no sharp cut-off); inconclusive = no clear call, values can overlap the other calls; inactive = mostly above about 0.92. The list shows a part of the results.

Assay: chemical genetic growth profiling, strain panel (AID 1159580);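 note: tested at 20 µM; growth read once vehicle control cultures reached saturation at 30 °C; 1 = growth at the plate median or of vehicle wells; lower values mean less growth of the strain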
Settings: growth OD

Measured: normalized growth

Cc1cc(=O)oc2cc(O)c(O)cc12
inactive: S. cerevisiae deletion strains, locus YJR043C, strain POL32, stronger effect = lower value 0.964 | S. cerevisiae deletion strains, locus YJR066W, strain TOR1, stronger effect = lower value 0.913 | S. cerevisiae deletion strains, locus YKL009W, strain mrt4, stronger effect = lower value 0.922 | S. cerevisiae deletion strains, locus YKL068W, stronger effect = lower value 1.01 | S. cerevisiae deletion strains, locus YKL085W, strain MDH1 (second series), stronger effect = lower value 1.02 | S. cerevisiae deletion strains, locus YKL085W, strain MDH1, stronger effect = lower value 1.02 | S. cerevisiae deletion strains, locus YKL160W, strain elf1, stronger effect = lower value 1 | S. cerevisiae deletion strains, locus YKL190W, strain CNB1, stronger effect = lower value 1.01 | S. cerevisiae deletion strains, locus YKR001C, strain vps1, stronger effect = lower value 0.934 | S. cerevisiae deletion strains, locus YKR026C, strain gcn3, stronger effect = lower value 0.994 | S. cerevisiae deletion strains, locus YKR091W, strain srl3, stronger effect = lower value 0.981 | S. cerevisiae deletion strains, locus YLL001W, strain dnm1, stronger effect = lower value 0.995 | S. cerevisiae deletion strains, locus YLL026W, stronger effect = lower value 0.989 | S. cerevisiae deletion strains, locus YLL041C, strain sdh2, stronger effect = lower value 0.986 | S. cerevisiae deletion strains, locus YLR027C, strain aat2, stronger effect = lower value 0.976 | S. cerevisiae deletion strains, locus YLR039C, strain RIC1, stronger effect = lower value 0.945 | S. cerevisiae deletion strains, locus YLR058C, strain SHM2, stronger effect = lower value 0.99 | S. cerevisiae deletion strains, locus YLR102C, strain apc9, stronger effect = lower value 1.01 | S. cerevisiae deletion strains, locus YLR113W, strain HOG1, stronger effect = lower value 0.954 | S. cerevisiae deletion strains, locus YLR221C, strain rsa3, stronger effect = lower value 0.986 | S. cerevisiae deletion strains, locus YLR258W, strain gsy2, stronger effect = lower value 1 | S. cerevisiae deletion strains, locus YLR262C, strain YPT6 (second series), stronger effect = lower value 0.962 | S. cerevisiae deletion strains, locus YLR262C, strain YPT6, stronger effect = lower value 1.01 | S. cerevisiae deletion strains, locus YLR268W, strain sec22, stronger effect = lower value 0.983 | S. cerevisiae deletion strains, locus YLR320W, strain mms22, stronger effect = lower value 0.987 | S. cerevisiae deletion strains, locus YLR330W, strain CHS5, stronger effect = lower value 1 | S. cerevisiae deletion strains, locus YLR342W, strain FKS1 (second series), stronger effect = lower value 0.992 | S. cerevisiae deletion strains, locus YLR342W, strain FKS1, stronger effect = lower value 1.01 | S. cerevisiae deletion strains, locus YLR357W, strain rsc2, stronger effect = lower value 1.01 | S. cerevisiae deletion strains, locus YLR370C, strain arc18, stronger effect = lower value 0.982 | S. cerevisiae deletion strains, locus YLR371W, strain rom2, stronger effect = lower value 1 | S. cerevisiae deletion strains, locus YLR384C, strain iki3, stronger effect = lower value 0.993 | S. cerevisiae deletion strains, locus YLR418C, strain cdc73, stronger effect = lower value 0.939 | S. cerevisiae deletion strains, locus YML016C, strain PPZ1, stronger effect = lower value 0.994 | S. cerevisiae deletion strains, locus YML032C, strain rad52, stronger effect = lower value 0.965 | S. cerevisiae deletion strains, locus YML120C, strain ndi1, stronger effect = lower value 1 | S. cerevisiae deletion strains, locus YML124C, strain tub3, stronger effect = lower value 1.01 | S. cerevisiae deletion strains, locus YMR058W, strain fet3, stronger effect = lower value 0.989 | S. cerevisiae deletion strains, locus YMR078C, strain ctf18, stronger effect = lower value 1 | S. cerevisiae deletion strains, locus YMR125W, strain sto1, stronger effect = lower value 1.04 | S. cerevisiae deletion strains, locus YMR129W, stronger effect = lower value 1 | S. cerevisiae deletion strains, locus YMR205C, strain PFK2, stronger effect = lower value 1.02 | S. cerevisiae deletion strains, locus YMR223W, strain ubp8, stronger effect = lower value 0.951 | S. cerevisiae deletion strains, locus YMR231W, strain pep5, stronger effect = lower value 0.998 | S. cerevisiae deletion strains, locus YMR307W, strain GAS1, stronger effect = lower value 1.01 | S. cerevisiae deletion strains, locus YNL067W, strain RPL9B, stronger effect = lower value 0.994 | S. cerevisiae deletion strains, locus YNL071W, strain lat1, stronger effect = lower value 0.988 | S. cerevisiae deletion strains, locus YNL128W, strain TEP1, stronger effect = lower value 1.01 | S. cerevisiae deletion strains, locus YNL183C, strain NPR1, stronger effect = lower value 0.902 | S. cerevisiae deletion strains, locus YNL209W, strain ssb2, stronger effect = lower value 1 | S. cerevisiae deletion strains, locus YNL233W, strain BNI4, stronger effect = lower value 0.961 | S. cerevisiae deletion strains, locus YNL248C, strain rpa49, stronger effect = lower value 0.941 | S. cerevisiae deletion strains, locus YNL250W, strain rad50, stronger effect = lower value 1.02 | S. cerevisiae deletion strains, locus YNL271C, strain bni1, stronger effect = lower value 0.993 | S. cerevisiae deletion strains, locus YNL298W, strain CLA4, stronger effect = lower value 0.961 | S. cerevisiae deletion strains, locus YNL307C, strain MCK1, stronger effect = lower value 0.989 | S. cerevisiae deletion strains, locus YNL322C, strain KRE1 (second series), stronger effect = lower value 0.995 | S. cerevisiae deletion strains, locus YNR049C, strain mso1, stronger effect = lower value 0.989 | S. cerevisiae deletion strains, locus YNR052C, strain pop2, stronger effect = lower value 0.974 | S. cerevisiae deletion strains, locus YOL006C, strain TOP1, stronger effect = lower value 0.805 | S. cerevisiae deletion strains, locus YOL012C, strain htz1 1.25 | S. cerevisiae deletion strains, locus YOL147C, strain pex11, stronger effect = lower value 0.993 | S. cerevisiae deletion strains, locus YOR001W, strain rrp6, stronger effect = lower value 0.967 | S. cerevisiae deletion strains, locus YOR061W, strain CKA2, stronger effect = lower value 1 | S. cerevisiae deletion strains, locus YOR069W, strain VPS5, stronger effect = lower value 1.01 | S. cerevisiae deletion strains, locus YOR070C, strain gyp1, stronger effect = lower value 0.99 | S. cerevisiae deletion strains, locus YOR080W, strain dia2, stronger effect = lower value 0.975 | S. cerevisiae deletion strains, locus YOR083W, strain WHI5, stronger effect = lower value 0.978 | S. cerevisiae deletion strains, locus YOR106W, strain vam3, stronger effect = lower value 0.993 | S. cerevisiae deletion strains, locus YOR136W, strain idh2, stronger effect = lower value 1 | S. cerevisiae deletion strains, locus YOR144C, strain elg1, stronger effect = lower value 1 | S. cerevisiae deletion strains, locus YOR184W, strain ser1, stronger effect = lower value 0.88 | S. cerevisiae deletion strains, locus YOR231W, strain MKK1, stronger effect = lower value 0.904 | S. cerevisiae deletion strains, locus YOR265W, strain rbl2, stronger effect = lower value 0.989 | S. cerevisiae deletion strains, locus YOR270C, strain vph1, stronger effect = lower value 0.893 | S. cerevisiae deletion strains, locus YOR290C, strain snf2, stronger effect = lower value 0.937 | S. cerevisiae deletion strains, locus YOR316C, strain cot1, stronger effect = lower value 1 | S. cerevisiae deletion strains, locus YPL051W, strain arl3, stronger effect = lower value 0.987 | S. cerevisiae deletion strains, locus YPL078C, strain atp4, stronger effect = lower value 0.992 | S. cerevisiae deletion strains, locus YPL106C, strain sse1, stronger effect = lower value 0.978 | S. cerevisiae deletion strains, locus YPL240C, strain hsp82, stronger effect = lower value 0.994 | S. cerevisiae deletion strains, locus YPL256C, strain CLN2, stronger effect = lower value 0.936 | S. cerevisiae deletion strains, locus YPR119W, strain clb2, stronger effect = lower value 1.01 | S. cerevisiae deletion strains, locus YPR141C, strain kar3, stronger effect = lower value 1.02 | S. cerevisiae deletion strains, locus YPR163C, strain tif3, stronger effect = lower value 1.02 | S. cerevisiae deletion strains, locus YPR167C, strain met16, stronger effect = lower value 0.981 | S. cerevisiae deletion strains, strain wtn01, stronger effect = lower value 0.988 | S. cerevisiae strains, strain wild type, stronger effect = lower value 1.01
